Assay outcomes deposited in PubChem BioAssay by several laboratories.
Gli-Sufu antag: blocks Gli-Sufu signaling in a luciferase reporter | 340,000 tested, 0.74% active | inhibition, % at 5 µM | Sufu-KO-LIGHT fibroblasts, Gli luciferase reporter luminescence;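 active = inhibition above about 55%, limit read from the data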
GRIN3A LBD mod: NR3A (human) ligand-binding domain modulation; Tm shift relative to glycine control, % at 25 µM; AID 1259313; NR3A LBD differential scanning fluorimetry, Tm shift; 0% = protein alone, 100% = glycine-bound protein; 340,000 tested, 2.5% active;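 active = melting temperature shift of at least 10% of the positive control shift, at one fixed dose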
MPTP inh: blocks calcium-induced mitochondrial swelling; inhibition, % at 10 µM; 360,000 tested, 1.4% active; isolated mouse mitochondria, Ca2+ swelling absorbance, 30 min;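 active = inhibition of 50% or more, scaled per plate between neutral and stimulator controls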
Beta cell apopt: beta cell apoptosis inhibition; INS-1E cytokine-induced death, ATP luminescence, 48 h; percent of positive-control rescue, neutral wells zero; protection from apoptosis, % (concentration not given with the values); 300,000 tested, 0.8% active; AID 435005;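 active = Every replicate reaches about 75%, or at least half do and their mean reaches it too, limit read from the data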;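 also: higher means more ATP so stronger rescue from cytokine killing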
Mdm2-MdmX inh: disrupts the human Mdm2-MdmX interaction | O15151+Q00987 | SaOS-2 split-luciferase Mdm2/MdmX complementation, luminescence | inhibition, % at 8 µM | 330,000 tested, 3% active;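 active = inhibition of at least 50% at 8 µM in the primary screen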
Target sequence (O15151 whole entry, looked up): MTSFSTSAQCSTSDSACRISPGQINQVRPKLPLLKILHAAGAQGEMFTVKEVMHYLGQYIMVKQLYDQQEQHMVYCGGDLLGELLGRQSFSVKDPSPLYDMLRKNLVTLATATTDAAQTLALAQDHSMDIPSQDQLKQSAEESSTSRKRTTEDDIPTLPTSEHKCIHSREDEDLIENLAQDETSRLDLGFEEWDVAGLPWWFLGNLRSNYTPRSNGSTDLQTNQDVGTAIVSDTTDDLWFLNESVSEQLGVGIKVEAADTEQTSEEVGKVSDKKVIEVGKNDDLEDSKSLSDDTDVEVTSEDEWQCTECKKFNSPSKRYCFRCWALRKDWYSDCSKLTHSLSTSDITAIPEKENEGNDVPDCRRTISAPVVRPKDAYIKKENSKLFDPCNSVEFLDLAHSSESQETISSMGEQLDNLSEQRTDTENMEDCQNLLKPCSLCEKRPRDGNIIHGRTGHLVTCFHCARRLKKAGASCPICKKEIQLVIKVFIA
Target sequence (Q00987 whole entry, looked up): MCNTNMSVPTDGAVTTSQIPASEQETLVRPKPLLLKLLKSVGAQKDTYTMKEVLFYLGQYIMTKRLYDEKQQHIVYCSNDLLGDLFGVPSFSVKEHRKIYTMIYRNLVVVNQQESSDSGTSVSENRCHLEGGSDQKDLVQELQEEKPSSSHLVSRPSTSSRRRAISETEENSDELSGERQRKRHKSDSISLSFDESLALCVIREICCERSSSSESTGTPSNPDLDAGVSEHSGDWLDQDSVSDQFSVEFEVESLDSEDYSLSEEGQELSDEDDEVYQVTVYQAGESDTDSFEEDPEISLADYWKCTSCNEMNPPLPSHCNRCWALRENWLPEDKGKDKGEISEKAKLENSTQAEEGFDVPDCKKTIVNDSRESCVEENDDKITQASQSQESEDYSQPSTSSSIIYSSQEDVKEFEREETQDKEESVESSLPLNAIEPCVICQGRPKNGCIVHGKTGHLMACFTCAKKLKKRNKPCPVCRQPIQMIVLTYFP
CSC inhib: cancer stem cell inhibition; cancer stem cell-like cells viability, luminescence; inhibition, % at 7.5 µM; 300,000 tested, 1.1% active; in the data active = inhibition above about 75%; tested in HMLE shEcad cells
Gli antag conf: confirmation of Gli-SUFU pathway antagonists | shares compounds with Gli-Sufu antag | Sufu-KO-LIGHT cells, Gli luciferase reporter, luminescence | inhibition, % at 5 µM | 2,500 tested, 40% active | AID 602428;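 active = mean inhibition at 5 µM reaching about 45%, limit read from the data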
SufuKO cytotox: cytotoxicity counter-screen for Gli-SUFU antagonists. cytotoxicity, % at 5 µM. 2,500 tested, 32% active. Sufu-KO-LIGHT cells cytotoxicity, ATP luminescence. shares compounds with Gli-Sufu antag;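 active = mean cytotoxicity at 5 µM above about 25%, limit read from the data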;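 also: cells exposed to compound overnight for roughly 16 to 18 hours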
Wnt3a cs: counter-screen for Gli-SUFU antagonists: Wnt3a reporter inhibition; shares compounds with Gli-Sufu antag; Wnt-LIGHT cells, Wnt3a-driven luciferase reporter, luminescence; inhibition, % at 6.25 µM; 2,500 tested, 20% active;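 active = mean inhibition above about 25%, limit read from the data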
Large screens that a line does not name were inactive (follow-up assays come after a bar, where shown); ! = a repeat was not active. In the library only some 6.6% were active in any assay of this set; here they are far more common.

CCN1CC2=C(OC(N)=C(C#N)C2c2cccs2)/C(=C\c2cccs2)C1 (centres undefined)	Gli-Sufu antag 76.5 | Gli antag conf inactive | SufuKO cytotox inactive | Wnt3a cs inactive
COCCNC(=O)c1cccc(OC2CCN(Cc3ccc(C(=O)OC)cc3)CC2)c1	Gli-Sufu antag 60 (no result: Beta cell apopt) | Gli antag conf inactive | SufuKO cytotox inactive | Wnt3a cs inactive
O=C(Nc1ccc(Cl)cc1N1CCOCC1)C1CCCCC1	none (no result: Beta cell apopt)
Cc1ccc(C)c(NC(=O)C2CCN(S(=O)(=O)c3ccc4c(c3)NC(=O)CO4)CC2)c1	Gli-Sufu antag 60 | Gli antag conf inactive | SufuKO cytotox inactive | Wnt3a cs inactive
O=c1[nH]c(CN2CCN(c3ncccn3)CC2)nc2c(Br)cc(Br)cc12	none
CCc1nn(CCCC(=O)NCc2ccccc2Br)c(=O)c2cc3occc3n12	Gli-Sufu antag 82 | Gli antag conf inactive | SufuKO cytotox inactive | Wnt3a cs inactive
Cc1cc(C)cc(NC(=O)CSc2nnc(-c3cc(C)[nH]n3)n2N)c1	none
CCn1c(-c2ccsc2)nc2c1c(=O)[nH]c(=O)n2Cc1ccccc1	Gli-Sufu antag 62.4 | Gli antag conf inactive | SufuKO cytotox inactive | Wnt3a cs inactive
O=c1oc2ccccc2c2c1C(c1ccc(Cl)cc1)Nc1ccc3ccccc3c1-2 (centres undefined)	none
O=C(c1cc2n(n1)C(C(F)(F)F)CC(c1ccc(Cl)cc1)N2)N1CCCC1 (centres undefined)	Gli-Sufu antag 57 | Gli antag conf inactive | SufuKO cytotox inactive | Wnt3a cs inactive
Cc1ccccc1-c1nc(CS(=O)CC(=O)NCc2ccccn2)c(C)o1 (centres undefined)	none
Cc1ccc(S(=O)(=O)N2CCOC2CNC(=O)C(=O)NCc2ccc3c(c2)OCO3)cc1 (centres undefined)	none
Cc1nn(C)cc1/C=C/C(=O)c1ccccc1	Gli-Sufu antag 98.8 | Gli antag conf inactive | SufuKO cytotox inactive | Wnt3a cs inactive
COc1ccccc1-c1c(-c2ccc(O)cc2O)n[nH]c1C(F)(F)F	none | Gli antag conf 63 | SufuKO cytotox inactive | Wnt3a cs 31
COc1ccc2nc3sc(C(=O)N4CCN(C)CC4)cc3cc2c1	Gli-Sufu antag 94.3 | Gli antag conf inactive | SufuKO cytotox inactive | Wnt3a cs inactive
Cc1cc(C)nc(-n2ncc3c2CC(c2ccccc2)CC3=O)n1 (centres undefined)	none
Cc1ccc(-c2cc[n+](Cc3ccccc3)cc2)cc1	Gli-Sufu antag 62 | Gli antag conf 78 | SufuKO cytotox 41 | Wnt3a cs 26
Cc1ccc(C2CC(=O)Nc3cc4c(cc32)OCCO4)s1 (centres undefined)	none (no result: GRIN3A LBD mod)
C=CCN(C(=O)Cn1nc(C)n2c(cc3cc(C)ccc32)c1=O)c1ccccc1	Gli-Sufu antag 63 | Gli antag conf inactive | SufuKO cytotox inactive | Wnt3a cs inactive
Cc1csc(N(C(=O)c2cccc(S(=O)(=O)N(C)C)c2)c2ccccc2)n1	Gli-Sufu antag 56.6, GRIN3A LBD mod 12.2 | Gli antag conf inactive | SufuKO cytotox inactive | Wnt3a cs inactive
O=C(CCc1ccccc1Cl)Nc1cc(S(=O)(=O)N2CCOCC2)ccc1N1CCCC1	none (no result: Beta cell apopt, Mdm2-MdmX inh, CSC inhib)
CCOC(=O)C1=C(C)NC(C)=C(C(=O)OCC)C1c1ccc(C)o1	Gli-Sufu antag 59 | Gli antag conf inactive | SufuKO cytotox 27 | Wnt3a cs inactive
CC(C)(C)OC(=O)N1CCc2onc(-c3ccc(N)cc3)c2C1=O	none (no result: Gli-Sufu antag, GRIN3A LBD mod, Beta cell apopt, Mdm2-MdmX inh, CSC inhib)
Cc1c(C(=O)N2CCN(c3ncccn3)CC2)oc2c(Cl)cccc12	none
CC(C)N1CCC(N2CCN(CCCc3ccccc3)CC2CCO)CC1 (centres undefined)	Gli-Sufu antag 60 | Gli antag conf inactive | SufuKO cytotox 27 | Wnt3a cs inactive
N#CCSc1nnc(-c2ccc(S(=O)(=O)N3CCOCC3)cc2)n1CC1CCCO1 (centres undefined)	Gli-Sufu antag 94.0 | Gli antag conf inactive | SufuKO cytotox inactive | Wnt3a cs inactive
Cc1ccc(C(=O)N2CCCC(N(C)Cc3ccccc3)C2)s1 (centres undefined)	Gli-Sufu antag 95 | Gli antag conf inactive | SufuKO cytotox inactive | Wnt3a cs inactive
O=C(Nc1ccccc1Oc1cccnc1)C1CCCN(Cc2ccccc2O)C1 (centres undefined)	none | Gli antag conf inactive | SufuKO cytotox 27.5 | Wnt3a cs inactive
O=c1c2[nH]c3ccccc3c2ncn1CCCn1ccnc1	none (no result: Beta cell apopt)
CCCc1c(C)nn(-c2ncccc2[N+](=O)[O-])c1C	none
c1cncc(-c2ccc3ncnc(NCc4ccc5c(c4)OCO5)c3c2)c1	none (no result: CSC inhib)
COc1cc(-c2noc(C)c2C#CC2(N)CCCCC2)cc(OC)c1OC	none
COc1ccc(C(=O)NCCN(C)C)c2nc3ccccc3cc12	Gli-Sufu antag 64 (no result: Beta cell apopt, Mdm2-MdmX inh, CSC inhib) | Gli antag conf 70 | SufuKO cytotox 38 | Wnt3a cs inactive
COc1ccc(NC(=O)c2cccc(N3C(=O)C4C5C=CC(C5)C4C3=O)c2)c(OC)c1 (centres undefined)	none
Cc1sc(NC(=O)C2CSC3(C)CCC(=O)N23)nc1-c1ccc(F)cc1 (centres undefined)	none
CCSc1nnc(C)n1-c1ccc(C(=O)O)cc1	Gli-Sufu antag 94.7 | Gli antag conf inactive | SufuKO cytotox inactive | Wnt3a cs inactive
CCn1c(COc2ccc3c(c2)OCO3)nnc1SCC(=O)c1ccccc1	Gli-Sufu antag 67.2 (no result: CSC inhib) | Gli antag conf inactive | SufuKO cytotox inactive | Wnt3a cs inactive
CN1/C(=C\C(=O)CN2C(=O)NC3(CCCCCC3)C2=O)C(C)(C)c2ccccc21	Gli-Sufu antag 69.7, Beta cell apopt 112.7 | Gli antag conf inactive | SufuKO cytotox 51.7 | Wnt3a cs inactive
O=C(COC(=O)c1cnc(Cl)c(Cl)c1)NCCC1=CCCCC1	none | Gli antag conf inactive | SufuKO cytotox inactive | Wnt3a cs inactive
CCOC(=O)C(=CNc1ccc(-c2ccco2)c(Cl)c1)C(=O)OCC	none
Cn1cc(C2N3CC4(C)CN2CC(C)(C3)C4=O)c2ccccc21 (centres undefined)	none
COCCNC(=O)c1cc2c(c(-c3cccc(-c4cc5ccccc5o4)c3)n1)[C@@H](CCO)N(S(=O)C(C)(C)C)C2 (some centres undefined)	none (no result: Gli-Sufu antag, GRIN3A LBD mod, Beta cell apopt, Mdm2-MdmX inh, CSC inhib)
Cc1cc(C)n2nc(N)c(N=Nc3ccccc3)c2n1	none
Cc1cc(Cn2nc(-c3ccccc3)cc2C(=O)NCc2cccc(Br)c2)on1	none
